Screens (PubChem BioAssay)
Cycloheximide cs: Cycloheximide Counterscreen for Small Molecule Inhibitors of Shiga Toxin; cell reporter, cycloheximide protein synthesis inhibition counterscreen; max response, %; hit rate 12% among 300,000; AID 2314, 2010; in the data active = max response mostly above about 13%, no sharp cut-off; inactive = mostly below about 14%; also: read at 38.3 µM for the half of the compounds with a filed dose; 0% is about no effect
RE007 growth inh: qHTS Assay for Inhibitors of the HIV-1 protein Vpr; Potency, µM (doses to about 92.2 µM), for inactives: at the highest dose activity change, negative = less growth, actives largely listed as inhibitors; AID 651644, 2012; S. pombe RE007 Vpr strain, BacTiter-Glo ATP luminescence, 24 h; hit rate 0.21% among 360,000; active = well fitted falling curve with a large enough effect; inconclusive = small, poorly fitted or top-dose-only effect; inactive = no such curve, though single readings can be large or run the other way; also: potency is read from the fitted curve at half-maximal effect; % is scaled to controls: 0 for no effect and ±100 for the full control effect; nearly all actives have a fitted effect of over 50% in size
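Fission yeast strain RE007, carrying one chromosomally integrated HIV-1 vpr copy, was seeded at OD 0.01 in PMG+AL medium with 23 nL pinned compound. After 24 h at 30 °C and 99% humidity, viability was read by BacTiter-Glo luminescence.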
Shiga toxin inh: A qHTS for Small Molecule Inhibitors of Shiga Toxin. Vero cells, Shiga toxin protein synthesis inhibition reporter. inhibition, % at 38.7 µM. hit rate 9.2% among 290,000; in the data active = inhibition mostly above about 28%, no sharp cut-off; inactive = mostly below about 43%; also: 0% is about no effect
LmPK inhibitor: qHTS Assay for Inhibitors of Leishmania Mexicana Pyruvate Kinase (LmPK); Potency, µM (doses to about 57.5 µM), for inactives: at the top dose activity change, negative = inhibition, actives largely listed as inhibitors; purified LmPK, Kinase-Glo ATP luminescence, 1 h; AID 1721, 2009; hit rate 0.37% among 290,000; Q27686; also: potency is read from the fitted curve at half-maximal effect; % is scaled to controls: 0 for no effect and ±100 for the full control effect
Target sequence (Q27686 whole entry, looked up): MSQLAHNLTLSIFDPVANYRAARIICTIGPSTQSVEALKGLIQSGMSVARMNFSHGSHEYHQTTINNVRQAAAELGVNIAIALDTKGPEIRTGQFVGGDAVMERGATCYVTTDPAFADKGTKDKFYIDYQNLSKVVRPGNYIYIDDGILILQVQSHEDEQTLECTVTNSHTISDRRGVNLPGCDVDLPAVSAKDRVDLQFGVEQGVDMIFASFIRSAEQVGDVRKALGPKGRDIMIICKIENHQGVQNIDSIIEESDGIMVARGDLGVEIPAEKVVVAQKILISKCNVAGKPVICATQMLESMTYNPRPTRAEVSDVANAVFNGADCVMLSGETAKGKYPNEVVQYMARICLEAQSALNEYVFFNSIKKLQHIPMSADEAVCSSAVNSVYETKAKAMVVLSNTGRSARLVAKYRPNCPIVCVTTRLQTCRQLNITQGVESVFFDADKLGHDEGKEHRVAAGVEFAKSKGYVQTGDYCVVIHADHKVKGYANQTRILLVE
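Pyruvate kinase activity monitored as ATP production (luciferase luminescence). Conditions: 0.1 nM enzyme, 0.5 mM PEP, 0.1 mM ADP, 1 h, RT; normalized against uninhibited and no-enzyme wells.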
TbPYK inhibitor: qHTS of Trypanosoma Brucei Inhibitors; pyruvate kinase (Trypanosoma brucei), Q57TT1; hit rate 0.12% among 410,000; Potency, µM (titrated, usually from 76.8 µM), inactives show at the highest dose activity, negative = inhibition, hits mostly inhibitors; AID 624173, 2012; TbPYK enzyme, Kinase-Glo Plus ATP luminescence, 45 min; also: potency is read from the fitted curve at half-maximal effect; % is scaled to controls: 0 for no effect and ±100 for the full control effect; nearly all actives have a fitted effect of over 50% in size
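Enzyme and substrate buffer are dispensed first and compound is pin-transferred. ADP at 130 uM final then starts the reaction, which runs 45 min at room temperature. Detection reagent is added for 10 min before luminescence is imaged.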
Giardia FBPA inh: qHTS Assay for Inhibitors of Fructose-1,6-bisphosphate Aldolase from Giardia Lamblia; A8B2U2; purified Giardia FBPA; Potency, µM (doses to about 59.6 µM), for inactives: at the top dose activity, negative = inhibition, hits mostly inhibitors; hit rate 0.71% among 290,000; AID 2451, 2010; also: potency is read from the fitted curve at half-maximal effect; % is scaled to controls: 0 for no effect and ±100 for the full control effect; nearly all actives have a fitted effect of over 55% in size
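Giardia FBPA (40 nM reagent) was preincubated 10 min at RT with compound (up to 57.5 uM final), then substrate plus GAPDH/TPI/NAD/arsenate coupling system with diaphorase/resazurin was added; resorufin fluorescence (525/598 nm) was read after 20 min.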
An asterisk follows results filed as active; u = inconclusive; x = no result given; + = active, no number; [ ] = dose if it differs, or a comment. Many of the other results were omitted from the sample, so hits are more common in it than they were. Unless noted, calls follow the shape of the dose curve; as a rule, active = well fitted curve in the direction sought with a large enough effect; inconclusive = small, poorly fitted or top-dose-only effect, or another doubt; inactive = no such curve, though single readings can be large; an effect the other way counts as inactive or inconclusive.

SMILES	Cycloheximide cs	RE007 growth inh	Shiga toxin inh	LmPK inhibitor	TbPYK inhibitor	Giardia FBPA inh
CCOC(=O)c1ccccc1NC(=O)N1CCC(N2CCN(Cc3ccccc3)C(=O)C2=O)CC1	x	x	x	x	-4%	x
O=C(NCc1cccs1)c1cc(C2CC2)on1	22*	-11%	64*	0%	2%	3%
CCCCC/C=C\C/C=C\C/C=C\CCCCC(=O)NCCCC(=O)O	x	x	x	x	x	7%
CN(Cc1nc(-c2ccc(Cl)cc2)no1)C(=O)c1ccco1	12*	8%	44	-6%	0%	x
CN(C)c1ccc(CC(=O)c2nc3ccccc3s2)cc1	67*	-12%	44*	-4%	-12%	-5%
O=C(Nc1cccc(F)c1)c1c(F)c(F)c(F)c(F)c1F	4	38%	-11	5%	7%	0%
Cc1ccc(CNc2ncnc3onc(C)c23)cc1	x	x	x	x	3%	x
COc1cccc2c1nc(C)c1cc(C)oc12	36*	-30%	40	4%	4%	3%
CNC(=O)C1(C(F)(F)F)CC(CCCO)CCCO1 (configuration not stated)	6	x	-7	x	x	4%
Cc1noc(NS(=O)(=O)c2ccc(N/C=C\C(=O)c3ccc(Br)cc3)cc2)c1C	19*	12%	58*	11%	3%	12%
Clc1ccc(Br)c(-c2nc3ccccc3[nH]2)c1	x	u	x	x	-1%	x
CCn1cc2nc(SCc3cccc(OC)c3)n(Cc3ccc(Cl)cc3)c(=O)c2n1	x	x	x	x	8%	x
COc1ccc2c(c1)C(=O)/C(=C/C=C/c1ccccc1)CC2	21*	-14%	+	-8%	2%	u
COc1cccc(C2=NN(S(C)(=O)=O)C(c3cccs3)C2)c1 (configuration not stated)	35*	5%	40*	-1%	0%	4%
COc1ccc(/C=N/NS(C)(=O)=O)c(OC)c1	-1	13%	9	4%	-13%	1%
O=C(Cn1c(=O)oc2cc(S(=O)(=O)NCc3ccccc3)ccc21)NCc1ccccc1Cl	x	x	x	x	1%[15.4 µM]	x
Cc1ccc(NC(=O)c2ccccc2)s1	39*	-5%	100*	u	-5%	-13%
Cc1noc(C)c1COc1ccc(C(=O)Nc2ccccn2)cc1	44*	-20%	89*	6%	-1%	5%
CC(=O)NCCC(=O)Nc1nc(-c2c[nH]c3ccccc23)cs1	-3	14%	24	4%	5%	-9%
Cc1ccccc1/C=C\c1nc2ccccc2c(=O)n1Cc1ccccc1	0	-2%	-3	-1%	-5%	4%
CC(=O)Nc1ccc(SCC(=O)c2cc(C)n(Cc3cccs3)c2C)cc1	77*	-6%	101*	13%	6%	1%
N#Cc1ccccc1NC(=O)CSc1ncn[nH]1	x	x	x	x	-1%	x
COC(=O)c1nnc(SC)nc1C(=O)OC	x	x	x	x	x	-4%
Cc1cc(C(=O)N/N=C/c2c(C)nn(-c3ccccc3)c2C)c(C)o1	42*	3%	59*	-20%	0%	-2%
CC(CN1CCCC1)OC(=O)c1ccc(F)cc1 (configuration not stated)	-1	-4%	-4	0%	1%	u
SMILES	Cycloheximide cs	RE007 growth inh	Shiga toxin inh	LmPK inhibitor	TbPYK inhibitor	Giardia FBPA inh
CC(C)NC(=O)c1[nH]nc2c1CCc1ccccc1-2	42*	-3%	110*	-5%	3%	-9%
COc1ccc(C)c2sc(=NC(=O)c3cccc(N4C(=O)CCC4=O)c3)n(C)c12	20*	4%	27	9%	1%	-4%
CN1CCN(c2ccc3nccnc3c2)CC1	31	19%	34	1%	-2%	-13%
O=C(N=C1N=C2C=CC=CN2Cc2ccccc21)c1ccc(S(=O)(=O)N2CCOCC2)cc1	33*	-18%	154*	-25%	-1%	3%
COc1ccc(-c2c(C3C4C=CCC(C)C4C(=O)N3Cc3ccccc3)ccc3ccccc23)cc1 (configuration not stated)	1	x	5	x	x	1%
O=C(CS(=O)(=O)c1ccccc1)NCc1ccccc1	-2	-3%	-5	-4%	4%	22%
CCCC(=O)c1ccc(N2CCN(C(=O)OCC)CC2)c(F)c1	23	12%	54	-1%	5%	7%
O=C(N/N=C/c1cccc([N+](=O)[O-])c1)c1nc2ccccc2c(=O)[nH]1	19*	-8%	33	-2%	1%	-28%
O=C(Nc1cccc(-c2cnc3ccccc3n2)c1)c1ccccc1	31	-4%	47	12%	-5%	5%
NNC(=O)c1ccc(COc2ccc3ccccc3c2)cc1	35*	-16%	45*	1%	0%	-2%
COc1ccc(CNc2nc(-c3ccco3)nn2S(=O)(=O)c2ccc3ccccc3c2)cc1OC	x	x	x	x	-1%	x
COc1ccc(NC(=O)CCl)cn1	-2	x	11	4%	x	2.8µM*
COc1ccc(Nc2nc(N)nc(CSc3nccc(C)n3)n2)cc1	16*	-5%	76*	0%	-1%	-1%
Cc1nc(SCC(=O)NCc2ccco2)c2c3c(sc2n1)CCCC3	24*	1%	43*	-1%	-14%	-2%
O=C(Cc1ccccc1)Nc1ccc2c(c1)CCC2	39*	7%	105*	-3%	-7%	-7%
CN1CCCN(Cc2nc(-c3cccc(C(F)(F)F)c3)no2)CC1	16*	-5%	5	5%	8%	-24%
Cc1nc2c(ccc3nc(NC(=O)Cc4ccccc4)sc32)s1	36*	15%	36*	-1%	1%	-2%
CC1Cc2ccccc2N1C(=O)COC(=O)/C=C/c1ccc(F)cc1 (configuration not stated)	x	0%	x	x	2%	x
O=C(Nc1ccc(Br)cc1)c1cccc(N2C(=O)C3C4C=CC(C4)C3C2=O)c1 (configuration not stated)	10	-27%	20	-1%	-2%	1%
O=C(c1cccs1)N1CC=C(c2ccccc2)CC1	x	-6%	x	x	-10%	x
Cc1cc(-n2c(C)cc(C(=O)CSc3nnc4sc5ccccc5n34)c2C)no1	24*	-9%	87*	2%	-11%	-5%
Cn1c(CN2CCCCC2)nc2cc(NC(=O)c3cccs3)ccc21	28*	-4%	43*	4%	1%	-10%
O=C(c1cccc(F)c1)N1CCC[C@@]2(CCN(c3ccccn3)C2)C1	x	x	x	x	0%	0%
Fc1ccccc1CNc1ccc(Cl)c(Cl)c1	19	u	59	-1%	-4%	2%
Cc1ccc(C)c(Cn2c(=O)n(CCCC(=O)NCCc3ccc(Cl)cc3)c(=O)c3ccccc32)c1	x	x	x	x	3%	x
CC(=O)c1ccc(NC(=O)c2cn(-c3ccccc3)nc2-c2ccc(Br)cc2)cc1	x	x	x	x	-3%	x
COC(=O)c1ccc(OCC2c3cc(OC)c(OC)cc3CCN2C(=O)c2ccc(F)cc2)cc1 (configuration not stated)	x	x	x	x	1%	x
